Results reported in the supplement of paper PMC7411054.

How the values were obtained:
Experiment in all cases: phenotypically active (imaging signature differs from DMSO and reproducible) at any of 0.3-9 uM (binary (1 = active, 0 = inactive)); higher = active
Conditions in all cases: treatment time: 24 h
[1] = tested on: A549-ACTB-RAB5A
How it was run: (§1)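 Phenotypic activity depended on meeting both a deviation and a reproducibility criterion. The fifteen gene-edited A549, HepG2 and WPMY1 reporter lines were treated at 0.3, 1, 3 or 9 µM for 24 h, four wells each, then imaged live with features normalised to solvent control wells. Deviation required ≥3 of 4 wells past the 95th percentile of control Euclidean distances, and reproducibility a median replicate Pearson correlation above the 95th percentile of non-replicates.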

[2] = tested on: A549-CANX-COX4
How it was run: as §1

[3] = tested on: A549-GM130-SQSTM1
How it was run: as §1

[4] = tested on: A549-TP53BP1-CLTA
How it was run: as §1

[5] = tested on: A549-TUBA1B-RELA
How it was run: as §1

[6] = tested on: HepG2-ACTB-RAB5A
How it was run: as §1

[7] = tested on: HepG2-CANX-COX4
How it was run: as §1

[8] = tested on: HepG2-GM130-SQSTM1
How it was run: as §1

[9] = tested on: HepG2-TP53BP1-CLTA
How it was run: as §1

[10] = tested on: HepG2-TUBA1B-RELA
How it was run: as §1

[11] = tested on: WPMY1-ACTB-RAB5A
How it was run: as §1

[12] = tested on: WPMY1-CANX-COX4
How it was run: as §1

[13] = tested on: WPMY1-GM130-SQSTM1
How it was run: as §1

[14] = tested on: WPMY1-TP53BP1-CLTA
How it was run: as §1

[15] = tested on: WPMY1-TUBA1B-RELA
How it was run: as §1

Measured: phenotypically active

CCCNC(=O)NS(=O)(=O)c1ccc(Cl)cc1 [chlorpropamide]
inactive: [1] 0 | [2] 0 | [3] 0 | [4] 0 | [5] 0 | [6] 0 | [7] 0 | [8] 0 | [9] 0 | [10] 0 | [11] 0 | [12] 0 | [13] 0 | [14] 0 | [15] 0

CC[N+](CC)(CCNC(=O)C(=O)NCC[N+](CC)(CC)Cc1ccccc1Cl)Cc1ccccc1Cl [ambenonium]
inactive: [1] 0 | [2] 0 | [3] 0 | [4] 0 | [5] 0 | [6] 0 | [7] 0 | [8] 0 | [9] 0 | [10] 0 | [11] 0 | [12] 0 | [13] 0 | [14] 0 | [15] 0

CCCCCCCCCN1C[C@H](O)[C@@H](O)[C@H](O)[C@H]1CO [N-Nonyldeoxynojirimycin]
inactive: [1] 0 | [2] 0 | [3] 0 | [4] 0 | [5] 0 | [6] 0 | [7] 0 | [8] 0 | [9] 0 | [10] 0 | [11] 0 | [12] 0 | [13] 0 | [14] 0 | [15] 0

Cn1nnc2c(C(N)=O)ncn2c1=O [temozolomide]
inactive: [1] 0 | [2] 0 | [3] 0 | [4] 0 | [5] 0 | [6] 0 | [7] 0 | [8] 0 | [9] 0 | [10] 0 | [11] 0 | [12] 0 | [13] 0 | [14] 0 | [15] 0

COc1ccc2cc(CCC(C)=O)ccc2c1 [nabumetone]
inactive: [1] 0 | [2] 0 | [3] 0 | [4] 0 | [5] 0 | [6] 0 | [7] 0 | [8] 0 | [9] 0 | [10] 0 | [11] 0 | [12] 0 | [13] 0 | [14] 0 | [15] 0

OC[C@H]1NC[C@H](O)[C@@H](O)[C@@H]1O [1-Deoxynojirimycin]
inactive: [1] 0 | [2] 0 | [3] 0 | [4] 0 | [5] 0 | [6] 0 | [7] 0 | [8] 0 | [9] 0 | [10] 0 | [11] 0 | [12] 0 | [13] 0 | [14] 0 | [15] 0

Cc1ccccc1Sc1ccc(/C=C2/SC(=S)NC2=O)cc1[N+](=O)[O-]
inactive: [1] 0 | [2] 0 | [3] 0 | [4] 0 | [5] 0 | [6] 0 | [7] 0 | [8] 0 | [9] 0 | [10] 0 | [11] 0 | [12] 0 | [13] 0 | [14] 0 | [15] 0

OCCN1C[C@H](O)[C@@H](O)[C@H](O)[C@H]1CO [Miglitol]
inactive: [1] 0 | [2] 0 | [3] 0 | [4] 0 | [5] 0 | [6] 0 | [7] 0 | [8] 0 | [9] 0 | [10] 0 | [11] 0 | [12] 0 | [13] 0 | [14] 0 | [15] 0

NC(=O)c1cccnc1 [Nicotinamide]
inactive: [1] 0 | [2] 0 | [3] 0 | [4] 0 | [5] 0 | [6] 0 | [7] 0 | [8] 0 | [9] 0 | [10] 0 | [11] 0 | [12] 0 | [13] 0 | [14] 0 | [15] 0

CC(C)c1ccc2oc3nc(N)c(C(=O)O)cc3c(=O)c2c1 [Amlexanox]
inactive: [1] 0 | [2] 0 | [3] 0 | [4] 0 | [5] 0 | [6] 0 | [7] 0 | [8] 0 | [9] 0 | [10] 0 | [11] 0 | [12] 0 | [13] 0 | [14] 0 | [15] 0

CC(=O)[C@H]1CC[C@H]2[C@@H]3C=CC4=CC(=O)CC[C@@]4(C)[C@@H]3CC[C@]12C [dydrogesterone]
inactive: [1] 0 | [2] 0 | [3] 0 | [4] 0 | [5] 0 | [6] 0 | [7] 0 | [8] 0 | [9] 0 | [10] 0 | [11] 0 | [12] 0 | [13] 0 | [14] 0 | [15] 0

CC(C)C(=O)SCCCCC[C@H](NC(=O)OC(C)(C)C)C(=O)NC12CC3CC(CC(C3)C1)C2
inactive: [1] 0 | [2] 0 | [3] 0 | [4] 0 | [5] 0 | [6] 0 | [7] 0 | [8] 0 | [9] 0 | [10] 0 | [11] 0 | [12] 0 | [13] 0 | [14] 0 | [15] 0
